Laboratory results published in PubChem BioAssay (NCI).
Where “and” joins values, the source holds several entries; their conditions need not be identical. Equal values may be shown once. Compounds without any hit were thinned out: in the full panel of roughly 83,000, 20% have a hit.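 Compound tested at a single concentration for 48 hours in 96-well plates; a percent growth value below 10 was scored as active.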 Calls of active or inactive are those of the source.

Columns and labels:
Experiment in all cases: NCI-60 one-dose screen, 48 h (100 = growth as untreated, 0 = no growth, -100 = all killed)
[1] = test system: NCI-H226 lung; conditions: 10 µM unless noted
[2] = test system: NCI-H322M lung
[3] = test system: HOP-62 NSCLC
[4] = test system: NCI-H460 lung
[5] = test system: HOP-92 NSCLC
[6] = test system: NCI-H522 lung
[7] = test system: A549/ATCC NSCLC
[8] = test system: 786-0 renal
[9] = test system: COLO 205 colon
[10] = test system: DU-145 prostate
[11] = test system: K-562 leukemia
[12] = test system: MALME-3M melanoma
[13] = test system: MDA-MB-231 breast
[14] = test system: RXF 393 renal
[15] = test system: SF-268 CNS
[16] = test system: SF-295 CNS; conditions: 10 µM unless noted
[17] = test system: SF-539 CNS
[18] = test system: UACC-257 melanoma
[19] = test system: M14 melanoma

Measured: growth

CC[C@H](C)[C@H](NC(=O)CN(C)C)C(=O)N(C)[C@H](C[C@@H](OC(C)=O)c1nc(C(=O)NC23CC(C(=O)OC)(C2)C3)cs1)C(C)C
inactive: [1] 35.2% | [2]; 10 µM unless noted 39.2% | [3]; 10 µM unless noted 20.1% | [5]; 10 µM unless noted 57.2% | [6]; 10 µM unless noted 12% | [7]; 10 µM unless noted 19.3% | [8]; 10 µM unless noted 26.4% | [12]; 10 µM unless noted 50.9% | [15]; 10 µM unless noted 21.8% | [16] 13.8% | [18]; 10 µM unless noted 46.8%
active: [4]; 10 µM unless noted 7.29% | [9]; 10 µM unless noted -35.8% | [10]; 10 µM unless noted 9.21% | [11]; 10 µM unless noted 9.47% | [13]; 10 µM unless noted 1.51% | [14]; 10 µM unless noted 8.43% | [17]; 10 µM unless noted -8.6% | [19]; 10 µM unless noted -8.54%

CN(C)C(=S)SSC(=S)N(C)C
-20.9% (active) and 92.9% (inactive): [4]; 10 µM unless noted
inactive: [1] 99.3% and 110% | [3]; 10 µM unless noted 111% and 112% | [5]; 10 µM unless noted 102% | [7]; 10 µM unless noted 80% and 71.6% | [8]; 10 µM unless noted 107% and 101% | [9]; 10 µM unless noted 63.1% and 70.6% | [10]; 10 µM unless noted 105% and 125% | [11]; 10 µM unless noted 105% | [12]; 10 µM unless noted 65.5% and 90.9% | [13]; 10 µM unless noted 112% and 98.5% | [14]; 10 µM unless noted 104% and 128% | [15]; 10 µM unless noted 102% and 113% | [16] 75% and 96.9% | [17]; 10 µM unless noted 100% and 112% | [18]; 10 µM unless noted 77.7% and 103%

CCCCOC(N)=O
inactive: [1] 103% | [2]; 10 µM unless noted 102% | [3]; 10 µM unless noted 105% | [4]; 10 µM unless noted 106% | [6]; 10 µM unless noted 106% | [7]; 10 µM unless noted 109% | [8]; 10 µM unless noted 104% | [9]; 10 µM unless noted 108% | [10]; 10 µM unless noted 109% | [11]; 10 µM unless noted 102% | [13]; 10 µM unless noted 109% | [15]; 10 µM unless noted 104% | [16] 105% | [17]; 10 µM unless noted 109% | [18]; 10 µM unless noted 110% | [19]; 10 µM unless noted 97.5%

C=CCOC(=O)C(Br)CC (configuration not stated)
inactive: [1] 101% | [2]; 10 µM unless noted 108% | [3]; 10 µM unless noted 108% | [4]; 10 µM unless noted 104% | [6]; 10 µM unless noted 99.2% | [7]; 10 µM unless noted 107% | [8]; 10 µM unless noted 106% | [9]; 10 µM unless noted 103% | [10]; 10 µM unless noted 108% | [11]; 10 µM unless noted 107% | [12]; 10 µM unless noted 99.9% | [13]; 10 µM unless noted 93.6% | [14]; 10 µM unless noted 118% | [15]; 10 µM unless noted 106% | [16] 109% | [17]; 10 µM unless noted 100% | [18]; 10 µM unless noted 104% | [19]; 10 µM unless noted 109%

CCC(Br)(CC)C(=O)NC(N)=O
inactive: [1] 96.4% | [2]; 10 µM unless noted 106% | [4]; 10 µM unless noted 103% | [5]; 10 µM unless noted 103% | [6]; 10 µM unless noted 105% | [7]; 10 µM unless noted 104% | [8]; 10 µM unless noted 107% | [9]; 10 µM unless noted 108% | [10]; 10 µM unless noted 107% | [11]; 10 µM unless noted 105% | [12]; 10 µM unless noted 106% | [13]; 10 µM unless noted 121% | [14]; 10 µM unless noted 114% | [15]; 10 µM unless noted 102% | [16] 97.7% | [17]; 10 µM unless noted 89.9% | [18]; 10 µM unless noted 104%

Nc1nc(=S)nc(N)[nH]1
inactive: [1] 96.9% | [2]; 10 µM unless noted 102% | [3]; 10 µM unless noted 89% | [4]; 10 µM unless noted 111% | [8]; 10 µM unless noted 88.6% | [10]; 10 µM unless noted 113% | [11]; 10 µM unless noted 103% | [12]; 10 µM unless noted 102% | [13]; 10 µM unless noted 92.1% | [14]; 10 µM unless noted 101% | [15]; 10 µM unless noted 93.3% | [16] 95.9% | [17]; 10 µM unless noted 97.1% | [18]; 10 µM unless noted 87.2% | [19]; 10 µM unless noted 89.5%

CC(=O)OCC1OC([S-])C(OC(C)=O)C(OC(C)=O)C1OC(C)=O.[Au+].c1ccc(CN2[CH-]N(Cc3ccccc3)C(c3ccccc3)=C2c2ccccc2)cc1
active: [3]; 4.75 µM -12.6% | [4]; 4.75 µM 1.76% | [5]; 4.75 µM -24% | [5]; 10 µM -9.45% | [6]; 4.75 µM -68.7% | [6]; 10 µM -27.9% | [7]; 4.75 µM 8.63% | [8]; 4.75 µM -33.7% | [8]; 10 µM -72.1% | [9]; 4.75 µM -75.6% | [11]; 4.75 µM -15.1% | [11]; 10 µM -6.23% | [12]; 4.75 µM -20.1% | [12]; 10 µM -49% | [13]; 4.75 µM -43.6% | [13]; 10 µM -55.7% | [14]; 4.75 µM -65.4% | [14]; 10 µM -75% | [15]; 4.75 µM -6.05% | [15]; 10 µM -36% | [18]; 4.75 µM -17.4% | [19]; 4.75 µM 8.95% | [19]; 10 µM -12%
inactive: [2]; 4.75 µM 20.8% | [2]; 10 µM 57.5% | [3]; 10 µM 45.1% | [4]; 10 µM 29.2% | [7]; 10 µM 59.2% | [9]; 10 µM 13.6% | [10]; 4.75 µM 10.1% | [10]; 10 µM 11.3% | [17]; 4.75 µM 14.3% | [17]; 10 µM 41.8% | [18]; 10 µM 20.6%

ClC1OC(Cl)(Cl)C(Cl)(Cl)OC1(Cl)Cl (configuration not stated)
inactive: [1] 94.7% | [2]; 10 µM unless noted 100% | [3]; 10 µM unless noted 104% | [4]; 10 µM unless noted 128% | [6]; 10 µM unless noted 89.4% | [7]; 10 µM unless noted 102% | [8]; 10 µM unless noted 109% | [9]; 10 µM unless noted 110% | [10]; 10 µM unless noted 114% | [11]; 10 µM unless noted 98.1% | [12]; 10 µM unless noted 97.5% | [13]; 10 µM unless noted 105% | [14]; 10 µM unless noted 110% | [15]; 10 µM unless noted 108% | [16] 109% | [17]; 10 µM unless noted 91% | [18]; 10 µM unless noted 99.5%
